For 26 compounds, growth results are on record in PubChem BioAssay (NCI).

“And” between values parts separate entries of the source, which are not always exact repeats. Equal values may be shown once. Compounds without any hit were thinned out: in the full panel of roughly 83,000, 20% have a hit.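 Method: cells in 96-well plates; compound added at one concentration; 48 h incubation; percent growth measured; values under 10 scored active.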 The source made the active and inactive calls.

This assay concerns MDA-MB-468 breast. As to the kind of experiment: NCI-60 one-dose screen, 48 h (100 = growth as untreated, 0 = no growth, -100 = all killed). Conditions: 10 µM unless noted.
In the case of `Cc1[nH]c(=S)[nH]c(=O)c1C`, the growth is 112% (inactive). `CCC1CCc2nc3sc(C(=O)Nc4ccccc4C)c(N)c3cc2C1` (stereo unspecified): the growth was -0.179% (active). The value for `Cc1nc2ccccc2c(/C=C/c2ccc(C(F)(F)F)cc2)c1C(=O)/C=C/c1ccccc1` was -51% (active); that for `CCCCCCCCCC[N+](C)(C)N` was 55.1% (inactive). In the case of `CC(C)(C)n1cc(-c2ccnc(NCCNS(=O)(=O)c3ccc(Br)cc3)c2)c(-c2cccc(O)c2)n1`, the growth was 2.11% (active). On to `COc1ccc(NC2=NC(C)(CO)CS2)cc1` (stereo unspecified), for which the growth was 108% (inactive). With `CC1=NN(c2cccc(S(N)(=O)=O)c2)C(=O)C1`, the growth was 95.6% (inactive). Turning to `Cc1ccc2sc3c(c2c1)OC(N)=C(C#N)C3c1ccc(Cl)cc1` (stereo unspecified), the growth was -18.7% (active). On to `COc1cc(/C=C/c2cc(/C=C/c3ccc(O)c(OC)c3)n(C(=O)Nc3ccc(F)c(Cl)c3)n2)ccc1O`, for which the growth was -27.6% (active).

Turning to `Clc1ccc2c(c1)N(C1CCCN(Cc3ccccc3)C1)c1ccccc1S2` (stereo unspecified), the growth is 29.5% (inactive).

On to `CCCN(CCC)CN(CCC)CCC`, for which the growth is 106% (inactive).

On to `NC1(C(=O)O)CSSC1`, for which the growth was 29.6% (inactive).

Turning to `Cc1cc(O[C@@H]2O[C@@H](C)[C@H](O)[C@@H](O)[C@H]2O)c2c3c(c(O[C@@H]4O[C@@H](C)[C@H](O)[C@@H](O)[C@H]4O)cc2c1)C(=O)c1c(O)cccc1C3=O`, the growth is 67.5% (inactive). Regarding `O=C1CC(=NCC(=O)n2c(-c3ccccc3)nc3ccccc32)NN1`, the growth was 94% (inactive). The result for `CCCCCCCCCCCCCCCCCC(=O)NCCNC(=O)CCCCCCCCCCCCCCCCC` reads 102% (inactive); that for `C=C(C)[C@@H]1CC[C@]2(C(=O)O)CC[C@]3(C)[C@H](CC[C@@H]4[C@@]5(C)C/C(=C/c6ccc(OC)cc6)C(=O)C(C)(C)[C@@H]5CC[C@]43C)[C@@H]12`, 0.722% (active); that for `CC1(/C=C/c2ccc(-c3ccccc3)cc2)CCn2cnc3ncnc(c32)N1O` (stereo unspecified), -5.41% (active).

`CCC1N=C(N)N=C(N)N1c1ccc(Cl)cc1` (stereo unspecified): the growth was 80.6% (inactive).

For `CC(=O)c1sc2sc(C(C)=O)c(C)c2c1C`, the growth is 61.4% (inactive). Take `O=C(Nc1ccc(Oc2cccc(Cl)c2)c(Cl)c1)c1cccnc1`: the growth is -9.21% (active). Regarding `COc1ccc(-c2cc(C(=O)N=Nc3c(O)[nH]c4ccccc34)c3ccccc3n2)cc1OC`, the growth is 92.3% (inactive). Take `C1CCC([PH+](C2CCCCC2)C2CCCCC2[PH+](C2CCCCC2)C2CCCCC2)CC1.[Au].[CH-]1CCCCC1C1CCCC[N-]1` (stereo unspecified): the growth is -33.9% (active).

Turning to `COc1cc(-c2ccc(NC(=O)NC3CC3)c(OC)c2)ccc1NC(=O)NC1CC1`, the growth is 88.8% (inactive). On to `Cc1ccc(NC(=O)c2sc3nc(C)c(Br)c(C)c3c2N)cc1`, for which the growth is 66.6% (inactive). `CN(C)c1ccc2nc3ccc(=[N+](C)C)cc-3sc2c1`: the growth is -31.5% (active) and -9.26% (active) and -4.98% (active). The result for `CCN1C(=O)N(CC)C2C1NC(=S)N2/N=C/c1ccc(OC)cc1` (stereo unspecified) reads 26.8% (inactive).
